Experimental data reported in PubChem BioAssay AID2283172 (EPA ToxCast).
The source made the active and inactive calls. Rule for the calls: active = hit-call score of the fitted dose curve at least 0.9, where 1 is the maximum; inactive = score below 0.9.

The compounds below were run against human LYN Proto-Oncogene, Src family Tyrosine Kinase (LynB), LYN (gene 4067) (UniProt P07948) (assay: NVS_ENZ_hLynB: NovaScreen (NVS) Enzymatic Assay for human LYN Proto-Oncogene, Src family Tyrosine Kinase (LynB)).
Sequence of human LYN Proto-Oncogene, Src family Tyrosine Kinase (LynB), LYN (gene 4067) (P07948 whole entry, looked up): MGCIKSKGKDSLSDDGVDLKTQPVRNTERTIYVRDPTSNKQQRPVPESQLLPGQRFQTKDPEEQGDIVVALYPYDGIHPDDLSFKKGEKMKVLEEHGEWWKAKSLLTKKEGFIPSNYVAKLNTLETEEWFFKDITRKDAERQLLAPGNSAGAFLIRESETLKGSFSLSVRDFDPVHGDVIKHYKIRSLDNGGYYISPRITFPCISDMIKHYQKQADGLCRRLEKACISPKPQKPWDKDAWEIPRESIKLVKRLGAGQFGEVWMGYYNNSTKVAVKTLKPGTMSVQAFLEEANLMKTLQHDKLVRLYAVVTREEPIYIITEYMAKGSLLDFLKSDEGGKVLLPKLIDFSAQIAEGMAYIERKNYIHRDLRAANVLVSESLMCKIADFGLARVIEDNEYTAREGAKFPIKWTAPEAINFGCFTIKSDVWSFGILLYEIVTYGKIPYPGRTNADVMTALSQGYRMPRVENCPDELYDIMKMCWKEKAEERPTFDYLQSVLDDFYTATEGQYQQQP
Experimental: NVS_ENZ_hLynB is a biochemical, single-readout assay that uses extracted gene-proteins in a cell-free assay. Measurements were taken 1 hour after chemical dosing in a 384-well plate.NVS_ENZ_hLynB is one of one assay component(s) measured or calculated from the NVS_ENZ_hLynB assay. It is designed to make measurements of enzyme activity, a form of enzyme reporter, as detected with fluorescence intensity signals by Fluorescence and electrophoretic mobility shift technology.Data from the assay component NVS_ENZ_hLynB was analyzed into 1 assay endpoint. This assay endpoint, NVS_ENZ_hLynB, was analyzed in the positive analysis fitting direction relative to DMSO as the negative control and baseline of activity. Using a type of enzyme reporter, loss-of-signal activity can be used to understand changes in the enzymatic activity as they relate to the gene LYN. Furthermore, this assay endpoint can be referred to as a primary readout, because this assay has produced multiple assay endpoints where this one serves a enzymatic activity function. To generalize the intended target to other relatable targets, this assay endpoint is annotated to the kinase intended target family, where the subfamily is non-receptor tyrosine kinase. […]
With CCOCN(C(=O)CCl)c1c(C)cccc1CC the outcome was “inactive”.
